Bioassay records as filed in PubChem.
PABP polyA inh: PABP-poly(A) binding inhibition | P11940 | PABP-poly(A) RNA binding, fluorescence polarization | calls only at 35 µM | hit rate 1% among 290,000 | AID 2014;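 note: calls also rest on retests at 20 µM and on dose response follow-up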
eIF4H FP inh: inhibitors of RNA binding by human eIF4H | Q15056 | eIF4H fluorescence polarization binding assay | inhibition, % at 35 µM | hit rate 0.94% among 290,000 | AID 2012;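 note: calls also rest on retests at 20 µM and on dose response follow-up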
PERK inh: inhibitors of human PERK kinase | Q9NZJ5 | CHO PERK-DD fusion, SEAP luminescence translation reporter | inhibition, % at 5.6 µM | hit rate 0.17% among 220,000;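 active = inhibition above the mean inhibition of all tested compounds plus 3 SD, set separately per screening campaign, cut at about 2.9% in these data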;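 note: PERK kinase domain activated by AP20187 dimerizer at 100 nM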
eIF4E-4G inh: inhibitors of eIF4E and eIF4G interaction in translation initiation. TR-FRET eIF4E-eIF4GI(517-606) binding, 2 h. inhibition, % at 21.7 µM. AID 782. hit rate 0.37% among 220,000;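 active = inhibition above about 30%, limit read from the data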
PABP1 MLLE inh: inhibitors of microRNA-mediated deadenylation, human PABP1 MLLE binding. hit rate 0.36% among 360,000. inhibition, % at 20 µM. GST-MLLE / FITC-PAM2 fluorescence polarization. AID 588489; in the data active = inhibition above about 35%, passing the limit was not always enough
Large screens that a line does not name were inactive; ! = not active in a repeat; [ ] = dose if it differs, or a comment. This is a sample that favours compounds with a hit; in the whole collection about 1.6% have one here. Unless noted, the rule behind the calls is not given here.

COc1ccc(S(=O)(=O)N2CCC(C(=O)NCc3cccc(OC)c3)CC2)cc1	eIF4E-4G inh 47
Cc1ccccc1-n1c(C)cc(/C=C2/C(=N)N3C(c4ccccc4)=CSC3=NC2=O)c1C	PABP polyA inh active
OC(c1cc(F)cc(Cl)c1)c1ncc(-c2ccc(Cl)cc2)[nH]1 (centres undefined)	none (no result: PABP polyA inh, eIF4H FP inh, PERK inh, eIF4E-4G inh)
O=C(O)c1ccc(Nc2cc(Cl)c3nonc3c2[N+](=O)[O-])cc1	PABP1 MLLE inh 39
Clc1ccc(OCc2nn3c(-c4ccco4)nnc3s2)cc1	none
Cc1cc(C)n2nc3ccccc3c2n1	none
O=C1C(Cl)=C(NC(=O)c2ccccc2)C(=O)C(Cl)=C1NC(=O)c1ccccc1	PABP1 MLLE inh 57 (no result: PERK inh, eIF4E-4G inh)
Cc1ccc(N2C(=S)NC3c4cc(Cl)ccc4OC2(C)C3C(=O)N(C)C)cc1 (centres undefined)	PABP1 MLLE inh 44.0
O=C(COC(=O)/C=C/c1ccc([N+](=O)[O-])cc1)NNC(=O)c1ccccc1	none (no result: PABP polyA inh, eIF4H FP inh, PERK inh, eIF4E-4G inh)
O=C(Cc1ccc(F)cc1)N1CCN=C1SCc1ccc([N+](=O)[O-])cc1	PABP1 MLLE inh 38
O=C(O)c1cccc(Cn2c(Cl)c(/C=N/NC(=O)c3ccccc3)sc2=O)c1	none
N#Cc1ccc(CN2CCN(c3ccc(S(=O)(=O)N4CCCC4)cn3)CC2)cc1	none (no result: PABP polyA inh, eIF4H FP inh, PERK inh, eIF4E-4G inh)
CCn1c(=O)n(CC)c2cc(N3CCCC3)c(NC(=O)c3ccc(C)c([N+](=O)[O-])c3)cc21	none (no result: PERK inh, eIF4E-4G inh)
COc1ccc(S(=O)(=O)N2CCC(C(=O)NCCc3ccccc3)CC2)cc1	none (no result: PERK inh, eIF4E-4G inh)
CCNC(=O)c1c(N)sc2c1CCCCC2	PABP polyA inh active, eIF4H FP inh 62 (no result: PABP1 MLLE inh)
O=C(CCN1C(=O)/C(=C/c2ccco2)SC1=S)Nc1ccc(C(=O)O)c(O)c1	PABP polyA inh active, eIF4H FP inh 86 (no result: PERK inh, eIF4E-4G inh)
COC(=O)CCN(c1ccccc1)S(=O)(=O)c1cc(-c2cc(C)no2)ccc1C	none (no result: PERK inh, eIF4E-4G inh)
COC(=O)n1c(=S)oc2cc(Cl)ccc21	eIF4E-4G inh 61 (no result: PABP1 MLLE inh)
COc1cnc(SCC(=O)O)[nH]c1=O	PABP polyA inh active
CC(C)(O)C(=O)N=Nc1c(O)[nH]c2ccccc12	none
O=C1C(Cl)=C(O)C2(Cl)C(Cl)=C(Cl)C12Cl (centres undefined)	none (no result: PABP polyA inh, eIF4H FP inh, PERK inh, eIF4E-4G inh)
O=C(Oc1cccc(F)c1)c1ccc2c(=O)n3c(nc2c1)CCC3	none (no result: PABP polyA inh, eIF4H FP inh, PERK inh, eIF4E-4G inh)
O=C(Nc1cccs1)Nc1c(F)c(F)c(F)c(F)c1F	PABP1 MLLE inh 43.1
CCCN1C[C@H](CSC)C[C@@H]2c3cccc4[nH]cc(c34)C[C@H]21	PABP polyA inh active, eIF4H FP inh 100
Cc1ccc(N2NC(=O)/C(=C/c3ccc(-c4ccc(Cl)c(C(=O)O)c4)o3)C2=O)cc1C	none
O=c1c([N+](=O)[O-])cc(C(F)(F)F)cn1Cc1c(Cl)cccc1Cl	PERK inh 3.3
CCC(=O)N1CCc2cc(S(=O)(=O)N3CCN(c4ccccc4Cl)CC3)ccc21	none (no result: PERK inh, eIF4E-4G inh)
COc1cc(OC)cc(C(=O)NCC(=O)OCC(=O)N2c3ccccc3NC(=O)C2(C)C)c1	none
COc1ccc(/C=C2\CCOC2=O)cc1	none
CC(C)CCN1C(=O)c2ccc(C(=O)Nc3ccc(O)cc3C(=O)O)cc2C1=O	PABP polyA inh active, eIF4H FP inh 81 (no result: PERK inh, eIF4E-4G inh)
O=C(O)CCc1ccc(-c2cccs2)n1CCC(=O)O	PABP polyA inh active, eIF4H FP inh 49.2
O=C(/C=C/c1ccco1)OCn1nnc2ccccc2c1=O	PABP polyA inh active, eIF4H FP inh 67.5
O=C1N2CCSC2=NC1(Nc1ccccn1)C(F)(F)F (centres undefined)	none
O=C(O)CSc1nnc(COc2cccc3cccnc23)n1-c1cccc(C(F)(F)F)c1	eIF4E-4G inh 68 (no result: PABP1 MLLE inh)
C=CCn1c(NC(=O)c2ccc(Br)o2)c(S(=O)(=O)c2ccccc2)c2nc3ccccc3nc21	PABP polyA inh active, eIF4H FP inh inconclusive
COc1cc(C(=S)N2CCCCC2)ccc1O	PABP1 MLLE inh 38
CCOCCc1c(O)nc(SCC(=O)N2CCOCC2)[nH]c1=O	none (no result: PERK inh, eIF4E-4G inh)
Cc1cc2nc3s/c(=C/c4ccc(-c5ccccc5C(=O)O)o4)c(=O)n3c2cc1C	none (no result: PERK inh, eIF4E-4G inh)
c1ccc2c(c1)CCCN2Cc1nnc2n1CCCCC2	PABP polyA inh active, eIF4H FP inh 61
CCCCOc1ccc(N2C(=O)C(C)CNC2=S)cc1 (centres undefined)	PABP1 MLLE inh 52 (no result: PABP polyA inh, eIF4H FP inh, PERK inh, eIF4E-4G inh)
O=C(O)C(CCCCNS(=O)(=O)c1ccc(F)cc1)NS(=O)(=O)c1ccc(F)cc1 (centres undefined)	PABP polyA inh active!, eIF4H FP inh 96! (no result: PERK inh, eIF4E-4G inh)
CCOc1ccccc1N1CCN(CC(=O)N(CC(C)C)c2c(N)n(CC(C)C)c(=O)[nH]c2=O)CC1	PABP polyA inh active, eIF4H FP inh 9.0
O=C1C([N+](=O)[O-])=C(O)c2cccc3cccc1c23	PABP polyA inh active, eIF4H FP inh 85 (no result: PERK inh, eIF4E-4G inh, PABP1 MLLE inh)
S=C1NCCNC(=S)NCCOCCOCCN1	eIF4H FP inh active
CC(C)Cn1c(S(=O)(=O)O)nc2ccccc21	PERK inh 3.5
COC(=O)/C=C1\S/C(=N/N=C/c2ccco2)NC1=O	PABP polyA inh active, eIF4H FP inh 61
O=C1NC(=O)C(CC(=O)N(Cc2cccs2)C2(C(=O)NC3CCCCC3)CCCCC2)N1 (centres undefined)	PABP polyA inh active, eIF4H FP inh active
Cc1cc(C)cc(N2CN=c3s/c(=C\c4ccco4)c(=O)n3C2)c1	none
Cc1cccc(NC(=S)NNC(=O)c2ccco2)c1	PERK inh 3.1
O=C(CCN1C(=O)/C(=C\c2ccco2)SC1=S)Nc1ccc(C(=O)O)c(O)c1	none (no result: PABP polyA inh, eIF4H FP inh, PERK inh, eIF4E-4G inh)
O=C(NCC1CC1)C1(S(=O)(=O)c2ccccc2)CC=CC1	none (no result: PERK inh, eIF4E-4G inh)
Cc1ccc(OCCC(=O)OCC(=O)NC2CCS(=O)(=O)C2)cc1 (centres undefined)	none (no result: PABP polyA inh, eIF4H FP inh, PERK inh, eIF4E-4G inh)
O=C(COc1ccc([N+](=O)[O-])cc1)Nc1ccc2c(c1)nc1n2CCOC1	none (no result: PERK inh, eIF4E-4G inh)
c1cncc(-c2nnc(-c3cccnc3)nn2)c1	PABP1 MLLE inh 41
CC1(C)CC(=O)C(C(=O)C2CCN(S(=O)(=O)c3ccccc3)CC2)C(=O)C1	none
COc1cccc(CNS(=O)(=O)c2c(C)nc3sccn3c2=O)c1	none (no result: PERK inh, eIF4E-4G inh)
Cc1ccc(-c2ccnc3nc(-n4cccc4)nn23)o1	PABP polyA inh active, eIF4H FP inh 55.7
O=C(Cc1ccc(S(=O)(=O)N2CCOCC2)s1)OCc1ccc(Cl)cc1	none (no result: PABP polyA inh, eIF4H FP inh, PERK inh, eIF4E-4G inh)
COc1ccc(OCC(=O)N2CC3(C)CC2CC(C)(C)C3)cc1 (centres undefined)	eIF4E-4G inh 36
O=C(O)c1cc(-c2ccc(/C=C3\NC(=O)N(c4ccc(Cl)cc4)C3=O)o2)ccc1Cl	PABP polyA inh active, eIF4H FP inh 85
